This is an account of results in PubChem BioAssay (NCATS).

Inconclusive results are not listed. Unmarked numbers belong to inactive results. This is one part of the list. The source made the active and inactive calls. Calls come from the whole dose curve; as a rule, active = well fitted curve in the direction sought with a large enough effect; inconclusive = small, poorly fitted or top-dose-only effect, or another doubt; inactive = no such curve, though single readings can be large; an effect the other way counts as inactive or inconclusive.

For experiment [1], the target named is Rap guanine nucleotide exchange factor 3 (Homo sapiens) (UniProt O95398). Description: Confirmatory qHTS for antagonist of cAMP-regulated guanine nucleotide exchange factor 3 (EPAC1) (AID 1645880).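 For activity, negative = inhibition: plate controls were DMSO only for no effect and full effect of the ATA control for full effect.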 Note: nearly all actives have a fitted effect of over 55% in size. Note: potency is the fitted concentration of half-maximal effect. The note with it: EPAC1 Rap1B-BODIPY-GDP exchange, fluorescence; activity, negative = inhibition: at 115 µM (top of the series). An outline of the steps:
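Nucleotide exchange uses 100 nM EPAC1, 250 nM RAP1B-BODIPY-GDP and 50 uM GDP, with compounds in a concentration-titration series. After 5 min at room temperature, fluorescence (480 nm ex/540 nm em) is read every 5 min for 30 min. Data are normalized to control ATA and DMSO.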
For orientation: qHTS replaces the single test concentration by a dilution series.

Experiment [2] has the same target. Description: Confirmatory qHTS for agonist of cAMP-regulated guanine nucleotide exchange factor 3 (EPAC1) (AID 1645881).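 For activation: EPAC1 catalysed release of BODIPY-GDP from Rap1B seen as fluorescence loss; 100% = effect of cAMP agonist control.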 Note: nearly all actives have a fitted effect of over 75% in size. Note: potency is the fitted concentration of half-maximal effect.
Experiment [3] addresses Rap guanine nucleotide exchange factor 4 (Homo sapiens) (UniProt Q8WZA2). Description: Confirmatory qHTS for agonist of cAMP-regulated guanine nucleotide exchange factor 4 (EPAC2) (AID 1645884). For activation: % is set by controls: 0 for no effect and ±100 for the full control effect.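 Note: nucleotide exchange releases bodipy-GDP from Rap1 and this lowers its fluorescence; nearly all actives have a fitted effect of over 65% in size.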 Note: potency is the fitted concentration of half-maximal effect.
Experiment [4] shares this target. Description: Confirmatory qHTS for antagonist of cAMP-regulated guanine nucleotide exchange factor 4 (EPAC2) (AID 1645885). For activity change, negative = inhibition: % is set by controls: 0 for no effect and ±100 for the full control effect. Note: nearly all actives have a fitted effect of over 25% in size. Note: potency is the fitted concentration of half-maximal effect.
The target in experiment [5] is Rap guanine nucleotide exchange factor 3 (Homo sapiens) (UniProt O95398). Description: Counterscreen qHTS for agonist of cAMP-regulated guanine nucleotide exchange factor 3 (EPAC1) (AID 1645889). For activation: % of control where 0% means no effect. Note: nearly all actives have a fitted effect of over 40% in size. Note: potency is the fitted concentration of half-maximal effect. An outline of the steps: (§1)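 Rap1B-BODIPY-GDP 250 nM + GDP 50 uM; cpds 7-pt, final 9.74 nM–152 uM (activator mode) or from 7.32 nM upwards (inhibitor mode); RT; FI 480/540 nm at 5 and 30 min, then ± cAMP, reread.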
(Counterscreens check selectivity or assay interference.)

Experiment [6] has as its target Tumor susceptibility gene 101 protein (Homo sapiens) (UniProt Q99816). The experiment can be described thus: qHTS Assay for Iinhibitors of HIV-1 Budding by Blocking the Interaction of PTAP/TSG101: Hit Validation (AID 651600). For activity change, negative = inhibition: % is set by controls: 0 for no effect and ±100 for the full control effect. Note: nearly all actives have a fitted effect of over 70% in size. Note: potency is the fitted concentration of half-maximal effect. An outline of the steps:
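Displacement of a FITC-labeled PTAP-motif peptide (50 nM) from the Tsg101 binding domain (10 uM) was monitored by fluorescence polarization after a 20 min room-temperature incubation.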

In experiment [7] the target is Rap guanine nucleotide exchange factor 3 (Homo sapiens) (UniProt O95398). Description: Counterscreen qHTS for antagonist of cAMP-regulated guanine nucleotide exchange factor 3 (EPAC1) (AID 1645888).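 Note: fluorescence loss as bound BODIPY-GDP is released from Rap1B; % of control where 0% means no effect.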 An outline of the steps: as §1
In experiment [8] the target is Phosphoglycerate kinase, glycosomal (Trypanosoma brucei brucei) (UniProt P07378). The experiment can be described thus: qHTS for inhibitors of Phosphogylcerate Kinase: Hit Validation Screen (AID 686980). Note: potency is the fitted concentration of half-maximal effect; nearly all actives have a fitted effect of over 65% in size. The note with it: TbPGK coupled GAPDH assay, Kinase-Glo luminescence. The method, boiled down:
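Luminescent ATP detection (Kinase-Glo Plus) follows a 60-minute room-temperature incubation, with wells lacking PGK as controls. Buffer: 100 mM TEA (pH 7.6), 5 mM MgCl2, 0.01% Tween-20. Coupling enzyme GAPDH (100 nM final) supplies unstable 1,3-BPG in-well.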

Experiment [9] has as its target DNA polymerase iota (Homo sapiens) (UniProt Q9UNA4). Description: qHTS for Inhibitors of Polymerase Iota: Confirmatory Assay for Cherry-picked Compounds (AID 720496). Note: potency is the fitted concentration of half-maximal effect. The settings on record: Pol iota primer extension, TAMRA/BHQ fluorescence. An outline of the steps:
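Step 1: 10 nM Pol iota with compound, 15 min, room temperature. Step 2: 50 nM final quenched DNA substrate added. Step 3: fluorescence (ex 525, em 598 nm) read at 0 and after 10 min.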

Experiment [10] concerns the target Flap endonuclease 1 (Homo sapiens) (UniProt P39748). The experiment can be described thus: qHTS Assay for the Inhibitors of FEN1: Confirmatory Assay for Cherry-picked Compounds (AID 720498). Note: potency is the fitted concentration of half-maximal effect; nearly all actives have a fitted effect of over 60% in size. The note with it: FEN1 flap cleavage, TAMRA/BHQ2 fluorogenic DNA substrate. The method, boiled down: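 FEN1 at 10 nM was preincubated with compound for 15 min at room temperature, then 50 nM (final) double-flap DNA substrate was added. TAMRA fluorescence released from the BHQ-2-quenched flap was read at 0 and 15 min (ex 525/em 598 nm).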

Rap guanine nucleotide exchange factor 4 (Homo sapiens), sequence (Q8WZA2 whole entry, looked up): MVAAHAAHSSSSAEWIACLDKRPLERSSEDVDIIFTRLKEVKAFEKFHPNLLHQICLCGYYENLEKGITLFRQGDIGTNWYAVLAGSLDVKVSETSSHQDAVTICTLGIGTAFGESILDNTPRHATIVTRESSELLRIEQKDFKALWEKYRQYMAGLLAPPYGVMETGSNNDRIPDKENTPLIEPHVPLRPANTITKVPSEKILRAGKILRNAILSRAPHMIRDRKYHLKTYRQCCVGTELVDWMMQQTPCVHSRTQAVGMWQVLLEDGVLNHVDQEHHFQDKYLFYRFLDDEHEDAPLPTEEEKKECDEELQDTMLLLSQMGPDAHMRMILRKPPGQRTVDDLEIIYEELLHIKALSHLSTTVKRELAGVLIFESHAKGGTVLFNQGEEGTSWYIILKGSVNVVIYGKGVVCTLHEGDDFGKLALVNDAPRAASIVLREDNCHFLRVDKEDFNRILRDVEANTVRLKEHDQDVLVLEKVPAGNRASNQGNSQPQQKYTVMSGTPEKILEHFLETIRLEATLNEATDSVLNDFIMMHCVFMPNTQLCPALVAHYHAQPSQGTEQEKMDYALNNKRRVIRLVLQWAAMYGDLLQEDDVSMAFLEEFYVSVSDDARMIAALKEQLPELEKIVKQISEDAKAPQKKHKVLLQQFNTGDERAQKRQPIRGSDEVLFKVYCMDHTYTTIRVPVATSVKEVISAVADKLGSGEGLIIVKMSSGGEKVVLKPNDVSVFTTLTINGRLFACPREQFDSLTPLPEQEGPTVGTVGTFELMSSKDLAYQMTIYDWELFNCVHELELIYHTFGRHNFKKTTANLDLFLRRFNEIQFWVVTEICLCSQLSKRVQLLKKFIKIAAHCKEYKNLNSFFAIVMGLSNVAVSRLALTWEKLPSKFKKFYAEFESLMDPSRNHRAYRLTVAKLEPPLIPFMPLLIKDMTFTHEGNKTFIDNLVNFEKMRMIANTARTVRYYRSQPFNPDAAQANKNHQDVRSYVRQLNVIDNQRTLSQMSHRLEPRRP
Tumor susceptibility gene 101 protein (Homo sapiens), sequence (Q99816 whole entry, looked up, the tested form may be a part): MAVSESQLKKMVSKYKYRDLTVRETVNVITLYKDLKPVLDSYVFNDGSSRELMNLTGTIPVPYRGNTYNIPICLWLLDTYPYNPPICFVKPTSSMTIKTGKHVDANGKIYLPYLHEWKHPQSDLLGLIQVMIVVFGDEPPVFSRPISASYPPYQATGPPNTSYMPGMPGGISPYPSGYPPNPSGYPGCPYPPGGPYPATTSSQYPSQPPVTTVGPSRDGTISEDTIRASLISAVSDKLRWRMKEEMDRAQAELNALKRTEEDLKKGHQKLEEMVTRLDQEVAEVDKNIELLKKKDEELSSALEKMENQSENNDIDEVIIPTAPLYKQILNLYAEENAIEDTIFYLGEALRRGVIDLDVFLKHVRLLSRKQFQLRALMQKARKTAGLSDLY
Rap guanine nucleotide exchange factor 3 (Homo sapiens), sequence (O95398 whole entry, looked up): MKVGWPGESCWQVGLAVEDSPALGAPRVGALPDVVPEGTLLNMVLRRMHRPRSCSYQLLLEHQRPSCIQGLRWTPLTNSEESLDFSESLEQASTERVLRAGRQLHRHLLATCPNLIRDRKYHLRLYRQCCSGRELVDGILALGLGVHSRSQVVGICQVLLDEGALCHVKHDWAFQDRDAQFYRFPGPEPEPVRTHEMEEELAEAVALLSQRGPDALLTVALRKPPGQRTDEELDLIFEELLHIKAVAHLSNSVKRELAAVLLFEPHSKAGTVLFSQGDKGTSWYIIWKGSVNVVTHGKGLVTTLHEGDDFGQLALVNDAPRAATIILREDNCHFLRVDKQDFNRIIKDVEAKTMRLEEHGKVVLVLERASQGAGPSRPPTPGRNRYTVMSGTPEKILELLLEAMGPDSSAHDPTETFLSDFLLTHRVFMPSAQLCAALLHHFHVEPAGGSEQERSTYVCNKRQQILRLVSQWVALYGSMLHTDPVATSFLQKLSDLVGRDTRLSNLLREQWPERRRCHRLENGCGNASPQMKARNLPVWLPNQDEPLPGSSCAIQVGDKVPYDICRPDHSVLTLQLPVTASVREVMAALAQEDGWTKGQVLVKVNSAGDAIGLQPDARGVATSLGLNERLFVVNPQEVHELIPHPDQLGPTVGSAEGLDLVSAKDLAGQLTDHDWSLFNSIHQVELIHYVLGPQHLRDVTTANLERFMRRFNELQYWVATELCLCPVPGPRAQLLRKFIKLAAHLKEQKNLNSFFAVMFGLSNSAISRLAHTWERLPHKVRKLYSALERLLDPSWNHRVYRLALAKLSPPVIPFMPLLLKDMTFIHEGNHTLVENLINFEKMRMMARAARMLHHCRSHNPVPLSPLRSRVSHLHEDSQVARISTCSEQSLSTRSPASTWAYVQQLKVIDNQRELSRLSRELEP
DNA polymerase iota (Homo sapiens), sequence (Q9UNA4 whole entry, looked up): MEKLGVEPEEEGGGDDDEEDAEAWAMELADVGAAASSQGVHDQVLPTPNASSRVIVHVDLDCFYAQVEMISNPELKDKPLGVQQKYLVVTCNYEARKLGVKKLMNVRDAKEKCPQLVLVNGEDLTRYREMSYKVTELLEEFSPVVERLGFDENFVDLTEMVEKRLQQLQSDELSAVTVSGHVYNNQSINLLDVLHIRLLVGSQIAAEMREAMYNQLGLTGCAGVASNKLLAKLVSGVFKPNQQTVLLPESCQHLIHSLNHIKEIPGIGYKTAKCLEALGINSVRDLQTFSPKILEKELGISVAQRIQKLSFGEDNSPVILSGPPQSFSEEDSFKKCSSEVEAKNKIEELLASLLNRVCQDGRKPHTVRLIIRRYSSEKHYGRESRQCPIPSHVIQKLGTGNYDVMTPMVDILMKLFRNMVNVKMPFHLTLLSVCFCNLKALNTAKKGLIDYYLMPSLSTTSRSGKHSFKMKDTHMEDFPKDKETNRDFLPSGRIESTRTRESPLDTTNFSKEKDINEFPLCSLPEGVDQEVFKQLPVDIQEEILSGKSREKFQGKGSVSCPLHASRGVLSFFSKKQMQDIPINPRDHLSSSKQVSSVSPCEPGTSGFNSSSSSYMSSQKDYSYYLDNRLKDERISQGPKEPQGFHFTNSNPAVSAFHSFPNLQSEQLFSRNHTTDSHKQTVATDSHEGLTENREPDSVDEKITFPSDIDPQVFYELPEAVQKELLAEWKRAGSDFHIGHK
Phosphoglycerate kinase, glycosomal (Trypanosoma brucei brucei), sequence (P07378 whole entry, looked up): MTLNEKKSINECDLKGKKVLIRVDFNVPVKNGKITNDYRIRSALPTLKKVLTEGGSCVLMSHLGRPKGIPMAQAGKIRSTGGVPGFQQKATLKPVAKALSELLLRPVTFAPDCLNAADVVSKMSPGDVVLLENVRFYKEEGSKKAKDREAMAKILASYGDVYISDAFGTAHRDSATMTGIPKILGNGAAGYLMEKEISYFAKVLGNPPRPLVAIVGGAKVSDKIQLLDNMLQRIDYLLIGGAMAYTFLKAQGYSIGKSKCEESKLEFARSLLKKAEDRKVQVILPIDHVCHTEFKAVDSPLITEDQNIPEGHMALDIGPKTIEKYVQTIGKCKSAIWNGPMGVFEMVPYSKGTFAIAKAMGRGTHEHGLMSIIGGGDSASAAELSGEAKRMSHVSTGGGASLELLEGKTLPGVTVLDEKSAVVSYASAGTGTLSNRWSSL
Flap endonuclease 1 (Homo sapiens), sequence (P39748 whole entry, looked up): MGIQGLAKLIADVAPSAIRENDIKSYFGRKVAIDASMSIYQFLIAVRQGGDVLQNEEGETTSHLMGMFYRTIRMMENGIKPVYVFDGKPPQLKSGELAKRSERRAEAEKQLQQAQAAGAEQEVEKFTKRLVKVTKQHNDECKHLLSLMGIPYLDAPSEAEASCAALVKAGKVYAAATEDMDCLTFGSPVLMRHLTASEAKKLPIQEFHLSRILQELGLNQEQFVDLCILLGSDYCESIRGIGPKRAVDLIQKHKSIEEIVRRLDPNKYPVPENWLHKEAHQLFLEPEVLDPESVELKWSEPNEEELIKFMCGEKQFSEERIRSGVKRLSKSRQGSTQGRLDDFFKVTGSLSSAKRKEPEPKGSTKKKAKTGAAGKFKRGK

Take `CCCN(CCC)c1nc(-c2ccccn2)nc2ccccc12`: the Potency entry in experiment [1], in experiment [2] and in [4] was “inactive” each time. Besides, the activation was -0.687% [at 17.1 µM, percent relative to cAMP agonist control] in [3] and 0.395% [at 30.8 µM] in [5].

As to `CC1CN(c2nc3ccccc3nc2C(C#N)C(=O)NCc2ccc3c(c2)OCO3)CC(C)O1` (configuration not stated), the Potency entry in experiment [6], in experiment [1], in experiment [2], in experiment [3], in [4] and in experiment [7] was “inactive” throughout.

`Cn1c(N)c(C(=O)COC(=O)CCOc2ccc(C(C)(C)C)cc2)c(=O)n(C)c1=O`: the Potency entry in experiment [1], in [2], in experiment [3], in [4] and in experiment [5] was “inactive” each time.

With `CCCCn1c(CNC(=O)C23CC4CC(CC(C4)C2)C3)nnc1SCC(=O)Nc1ccc(F)cc1`, the Potency result in [1], in experiment [2], in experiment [3] and in [5] was “inactive” each time. Besides, in experiment [4], the outcome was “inactive [at 12.7 µM]”.

On to `CCOc1ccc(NC(=O)c2ccc(NC(=O)COC(=O)c3ccc(NC(=O)CC#N)cc3)cc2)cc1`, for which the Potency in experiment [8] was 8.19 µM (active); in [9] it was 4.74 µM (active); in [10], 67.5 µM (active). The Potency entry in experiment [1], in experiment [2], in [3], in experiment [4] and in experiment [7] was “inactive” throughout.

In the case of `Cn1c(/C(C#N)=C/c2ccc(-c3ccc(S(N)(=O)=O)cc3)o2)nc2ccccc21`, the Potency result in [6], in [1], in experiment [2], in [3] and in experiment [7] was “inactive” throughout. In addition, the Potency in experiment [4] is 95.3 µM (active).

With `CSc1ccc(C2C(C(=O)c3ccco3)=C(O)C(=O)N2c2nnc(SC)s2)cc1` (configuration not stated), the Potency was 33.8 µM (active) in experiment [1] and 19 µM (active) in experiment [4]. Besides, the Potency result in [2], in experiment [3] and in experiment [5] was “inactive” in each case.

Regarding `CC(C)(C)c1c(Cl)c(O)c(-c2ccccc2)c(=O)n1-c1ccccc1`, the Potency in experiment [1] is 23.9 µM (active). Besides, the Potency result in experiment [2], in experiment [3], in experiment [4] and in experiment [5] was “inactive” throughout.

For the molecule `Cc1ccc(CNC(=O)c2ccc3c(c2)nc(C)n3-c2cccc(F)c2)cc1`, the Potency result in [1], in [2], in experiment [3], in [4] and in [5] was “inactive” throughout.

Consider `CCCCCn1c(CCNC(=O)c2cccc(C)c2)nc2ccccc21`, for which the Potency result in experiment [1], in experiment [2], in experiment [3], in experiment [4] and in experiment [5] was “inactive” each time.

Turning to `Cc1ccc(-c2nnc(Nc3ccc4c(c3)nc(C)n4C)c3ccccc23)cc1`, the Potency result in experiment [1], in experiment [2] and in experiment [4] was “inactive” in each case. In addition, the activation in experiment [3] was 2.89% [at 17.1 µM, percent relative to cAMP agonist control]; in [5], 12% [at 30.8 µM].

As to `CC(=O)Nc1ccc(N=Cc2c(O)c(C(=O)Nc3ccccc3)cc3ccccc23)cc1`, in [6], the Potency was 16.3 µM (active). The Potency entry in experiment [1], in experiment [2] and in experiment [4] was “inactive” in each case. For the same molecule, the activation in [3] was -21% [at 17.1 µM, percent relative to cAMP agonist control]. For the same molecule, in experiment [7], the activity change, negative = inhibition was -16.4% [at 30.8 µM].

As to `O=C1N/C(=N/NC(=O)c2cccc3ccccc23)S/C1=C\c1ccccc1OCc1ccccc1`, the Potency in experiment [1] is 3.55 µM (active). Moreover, the Potency result in experiment [2] and in experiment [4] was “inactive” in each case. Moreover, the activation is 0.729% [at 17.1 µM, percent relative to cAMP agonist control] in experiment [3] and 8.81% [at 30.8 µM] in experiment [5].

Consider `CCN1CCN(C2=CC3=CC(=C(C#N)C#N)CCC3CC2)CC1` (configuration not stated), for which, in experiment [1], the Potency result was “inactive”. In addition, the Potency in experiment [2] was 79.4 µM (active); in experiment [3] it was 100 µM (active); in [4], 67.5 µM (active); in experiment [5], 10 µM (active).

On to `CCn1c(O)c(/C=N/N=C/c2ccc(OC)cc2)c2cc(C3=NNC(=O)CC3)ccc21`, for which the Potency entry in experiment [1], in experiment [4] and in experiment [5] was “inactive” each time. Also, the Potency was 89.1 µM (active) in experiment [2] and 100 µM (active) in experiment [3].

Consider `CC(=O)c1cc(CC(=O)N2CCc3c([nH]c4ccccc34)C2c2ccccn2)cs1` (configuration not stated), for which the Potency result in experiment [1], in [2], in [3], in [4] and in experiment [5] was “inactive” in each case.

With `CC(C)(C)OC(=O)N1CCN(C(=O)c2[nH]c(C(F)(F)F)nc2-c2ccccc2)CC1`, the Potency result in [1], in experiment [2], in experiment [3], in experiment [4] and in experiment [5] was “inactive” in each case.

With `CCOc1ccc(CNC(=O)c2ccccc2NC(=O)c2nsc3ccccc23)cc1`, the Potency entry in experiment [1], in experiment [2], in [3] and in experiment [5] was “inactive” throughout. The outcome in experiment [4] is “inactive [at 12.7 µM]”.

With `COc1ccc2nc3ccccc3nc2c1NC(=O)c1ccc(Cl)cc1Cl`, the Potency entry in experiment [6], in [1], in experiment [4] and in experiment [7] was “inactive” each time. The Potency in experiment [2] and in experiment [3] was 100 µM (active) throughout.

On to `O=C(NCCS(=O)(=O)N1CCc2ccccc2C1)c1ccccc1`, for which the Potency result in experiment [1], in experiment [2], in [3], in experiment [4] and in experiment [5] was “inactive” in each case.

For the molecule `CCn1cc(SCC(=O)NCc2ccc3c(c2)OCO3)c2ccccc21`, the Potency result in experiment [1], in experiment [2] and in experiment [4] was “inactive” in each case. For the same molecule, the activation in experiment [3] was 0% [at 17.1 µM, percent relative to cAMP agonist control]; in experiment [5], 20.3% [at 30.8 µM].

Turning to `COc1cccc(CC(=NO)c2cccc(OC)c2)c1`, the Potency entry in [1], in experiment [2] and in experiment [4] was “inactive” in each case. Besides, the activation in experiment [3] was 4.78% [at 17.1 µM, percent relative to cAMP agonist control]; in experiment [5] it was 2.23% [at 30.8 µM].

For the molecule `Cc1ccc(-c2ccc(CCC(=O)O)n2-c2ccc(C(C)C)cc2)cc1`, in experiment [1], the Potency is 75.7 µM (active). Besides, the Potency entry in experiment [2], in [3], in [4] and in [5] was “inactive” each time.

For `Cc1ccc(S(=O)(=O)NC2CC(=O)N(c3ccc4c(c3)OCCO4)C2)cc1` (configuration not stated), the Potency entry in [1], in experiment [2] and in experiment [4] was “inactive” each time. The activation in [3] is 3.34% [at 17.1 µM, percent relative to cAMP agonist control]; in [5], 22.6% [at 30.8 µM].
